High-throughput results as filed in PubChem BioAssay.
Shown are actives, neighbours in structure and some others; about 4.8% of the full set was active somewhere.
APP 5UTR inh: inhibitors of APP translation via 5'UTR reporter, primary screen, APP 5'UTR luciferase, SH-SY5Y cells; SH-SY5Y APP 5'UTR-luciferase reporter, luminescence; inhibition, % at 2 µM; 190,000 tested, 0.82% active; AID 1285, 2008;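 active = inhibition above a set limit, derived from the sample mean plus 3 SD, cut at about 45% in these data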
STAT1 activator: STAT1 signaling activators, primary screen, cell-based, HTS, luciferase reporter; NIH 3T3 STAT1-luciferase reporter, IFN-gamma, luminescence; 100% = IFN-gamma alone, no compound; activation (% of control), % at 5.5 µM; 200,000 tested, 2.6% active; AID 932, 2007;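 active = activation above the screen-wide mean activation plus 3 SD, cut at about 130% in these data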;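 also: raw ratio to IFN-gamma control signal so 100% means no change and 0% no light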
NF-kB expr up: activators of NF-kB expression in neurons, primary screen, cell-based, HTS | human neuronal cells, NF-kB reporter expression; hits give high values | fold change at 12.5 µM | 190,000 tested, 1.6% active; in the data active = fold change above about 3.3
Wee1 stabilizer: Wee1 degradation inhibitors, primary screen, cell-based, HeLa, Wee1K328M-luciferase, luminescence; reporter increase, % at 5 µM; HeLa Luc-Wee1K328M stability; 100% = proteasome inhibitor MG132 effect; Wee1-like protein kinase (Homo sapiens), P30291; 220,000 tested, 1.2% active;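 active = activation above the mean of all tested compounds plus 3 SD, set per screening run, cut at about 8.8% in these data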;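 also: cells exposed to compound for 20 h before luminescence read; 0% = DMSO alone and 100% = MG132 at 30 µM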
Target sequence (P30291 whole entry K328M): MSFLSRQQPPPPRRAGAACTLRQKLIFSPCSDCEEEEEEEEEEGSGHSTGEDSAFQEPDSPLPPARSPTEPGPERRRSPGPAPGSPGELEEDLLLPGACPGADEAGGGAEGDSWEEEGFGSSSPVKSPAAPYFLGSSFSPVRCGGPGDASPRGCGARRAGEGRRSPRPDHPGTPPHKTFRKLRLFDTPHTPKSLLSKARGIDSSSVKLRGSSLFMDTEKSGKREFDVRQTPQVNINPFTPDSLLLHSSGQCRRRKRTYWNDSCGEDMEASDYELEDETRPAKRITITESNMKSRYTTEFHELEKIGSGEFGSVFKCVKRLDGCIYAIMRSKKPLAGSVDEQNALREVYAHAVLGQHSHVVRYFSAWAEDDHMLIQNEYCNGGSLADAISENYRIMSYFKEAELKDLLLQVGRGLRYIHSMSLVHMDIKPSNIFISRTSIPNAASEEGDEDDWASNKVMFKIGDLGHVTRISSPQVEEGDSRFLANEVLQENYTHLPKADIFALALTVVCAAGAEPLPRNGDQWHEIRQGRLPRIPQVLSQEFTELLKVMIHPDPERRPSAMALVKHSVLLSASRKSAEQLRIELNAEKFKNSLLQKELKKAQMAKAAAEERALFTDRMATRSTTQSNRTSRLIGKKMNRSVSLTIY
Hsp70 act: Hsp70 transcriptional activators, primary screen, cell-based, HeLa, Hsp70 promoter luciferase, luminescence, 10 µM. HeLa Hsp70 promoter luciferase reporter; scaled: vehicle 0, proteasome-inhibitor control 100%. AID 1203, 2008. 200,000 tested, 0.04% active. activation, % at 10 µM;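 active = activation above the mean across all tested compounds plus 3 SD, cutoff set per campaign, cut at about 5.5% in these data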;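 also: 100% = MG132 at 30 µM as the positive control and 0% = DMSO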
APP 5'UTR act: activators of APP 5'UTR luciferase reporter, primary screen, SH-SY5Y cells | AID 1276, 2008 | SH-SY5Y APP 5'UTR luciferase reporter, luminescence; zero percent = DMSO vehicle wells | activation, % at 2 µM | 190,000 tested, 1% active;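 active = activation above a set limit, based on mean plus 3 SD of controls, cut at about 140% in these data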
Wee1 degr conf: Wee1 degradation inhibitors, confirmation, cell-based, HeLa, Wee1K328M-luciferase, luminescence, triplicate; shares compounds with Wee1 stabilizer; HeLa Luc-Wee1K328M degradation; vehicle 0%, proteasome-blocked wells 100%; activation, % at 5 µM; 1,100 tested, 4% active; AID 1410, 2008; in the data active = activation above about 8.9%
Numbers without * were called inactive; nt = not tested or not shown.

SMILES	APP 5UTR inh	STAT1 activator	NF-kB expr up	Wee1 stabilizer	Hsp70 act	APP 5'UTR act	Wee1 degr conf
COc1cc(CNCCCCO)ccc1OCc1ccccc1F	-11	114	1.8	12*	0	11	-2
O=C(/C=C/c1ccco1)NC(=S)Nc1cccc(-c2nc3ccccc3s2)c1	-7	111	nt	13*	0	7	8
Fc1cccc(CSc2nc3ncc(Cl)cc3[nH]2)c1	nt	nt	nt	11*	nt	nt	-2
O=C(O)c1cc(=O)c2cc(Cl)ccc2o1	1	98	1	1	0	-1	nt
O=C(CCCCCN1C(=O)c2ccccc2C1=O)Nc1ccc2c(c1)OCCO2	0	94	1.1	1	0	0	nt
COc1cc(OC)c(NC(=O)/C=C/C(=O)O)cc1Cl	nt	nt	nt	12*	nt	nt	0
Cc1cc(N2CCN(C(c3ccccc3)c3ccc(Cl)cc3)CC2)n2ncnc2n1 (centres undefined)	-20	98	0.97	12*	0	20	-1
CN(c1ccc(F)cc1)S(=O)(=O)c1ccc2[nH]cc(C(=O)O)c(=O)c2c1	-16	101	0.97	1	0	17	nt
CCCN(CCC)C(=O)c1c(C)[nH]c(C(=O)OCC)c1C	-3	98	1.2	-1	0	3	nt
Cc1ccc2[nH]c(C(=O)NN=C3CCCCC3)c(-c3ccccc3)c2c1	37	97	0.93	16*	0	-37	4
CCN(CC)CCn1c(NC(=O)c2ccc(C(F)(F)F)cc2)nc2ccccc21	9	106	1.1	13*	0	-9	0
Cc1ccc(-n2nc(-c3ccccc3)cc2Nc2ccccc2N)cc1	-16	96	0.77	11*	0	16	2
COC(=O)CCC(=O)Nc1cccc([N+](=O)[O-])c1	1	106	1.2	-1	0	-1	nt
CC(=O)c1cnc2c(-c3cccc(Br)c3)cnn2c1C	-7	113	1.6	-2	0	7	nt
COc1cc(/C=N/Nc2nc(=O)[nH]nc2C)ccc1O	nt	nt	nt	17*	nt	nt	-3
COc1ccc(CNCCC2(Cc3ccccc3)CC(C)N(C)CC2C)cc1OC (centres undefined)	-20	98	0.69	17*	0	20	0
N#Cc1ncc(-c2ccc3c(c2)OCCOCCOCCOCCO3)nc1C#N	0	101	0.99	-1	0	-1	nt
COc1ccccc1-c1ccc(SCc2ccccc2F)nn1	-37	129*	1.8	13*	0	37	14*
COc1ccccc1/C=N/NC(=O)c1[nH]c(C)c(C(=O)N/N=C/c2ccccc2OC)c1C	2	99	0.97	-4	0	-1	nt
COc1cc(/C=N/N=C(/C(=O)c2ccccc2)c2ccccc2)cc(OC)c1O	3	93	0.59	12*	0	-3	0
O=C(NCc1ccccc1)C12CN(Cc3ccccc3)CC1C(c1cccc([N+](=O)[O-])c1)=NO2 (centres undefined)	-2	100	1.1	-1	0	2	nt
